Measurements: PubChem BioAssay (NCI)
Compounds without any hit were thinned out: in the full panel of roughly 83,000, 20% have a hit.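 Testing used 96-well plates and a 48-hour single-concentration exposure. Example: -40 means 40% of the starting cells died.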 Values without a mark were called inactive. Active and inactive are the calls of the source. The calls were made as follows: active = growth percent below 10; inactive = the rest.

Test system: RXF 393 renal
Test: NCI-60 one-dose screen, 48 h (100 = growth as untreated, 0 = no growth, -100 = all killed)
Settings: 10 µM unless noted

Row | Compound | growth
1 | O=c1oc2c(cnc3ccccc32)cc1-c1cccc(Cl)c1 | 112%
2 | CCOC(=O)c1c(C)nc2c(c1N)C(=O)C(=O)N2Cc1ccc(OC)cc1 | 87.9%
3 | CCNC(=O)N1CCc2c(Br)c3c(c(OC)c2C1Cc1ccc(OC)cc1)OCO3 (stereo not given) | 17%
4 | COc1cc2c(c(OC)c1OC)CCC(c1cccc(C(=O)Nc3ccc(Br)cc3)c1)O2 (stereo not given) | 75%
5 | OC1CSSC1Cn1cnc2c(Nc3ccc(OCc4cccc(F)c4)c(Cl)c3)ncnc21 (stereo not given) | 42.3%
6 | Cc1ccc(OCCOCCOCCOc2ccc(C)n(O)c2=S)c(=S)n1O | 66%
7 | C=CN(C(=O)N1CCN(c2cc3c(cc2F)c(=O)c(C(=O)O)cn3C2CC2)CC1)c1nc(-c2ccc(Cl)cc2)cs1 | 53.3%
8 | C#CCOc1cccc(Nc2ncnc3cc(NC(=O)CCl)ccc23)c1 | -75.6% (active)
9 | Cc1nc2ccccc2c(/C=C/c2ccc(F)cc2)c1C(=O)/C=C/c1ccccc1 | -3.77% (active)
10 | COc1cc(/C=C/C(=O)N2CCN(C(=O)c3cc(OC)c(OC)c(OC)c3)CC2)ccc1OCCCOc1cc2c(cc1OC)C(=O)N1CCC[C@H]1C=N2 | -55.4% (active)
11 | O=C(NC1CCC(Br)CC1)C1CCCC(S(=O)(=O)NC2CCCCC2)C1 (stereo not given) | 37.2% [25 µM]
12 | COc1cc(/C=C/c2cn[nH]c2-c2ccc(C)cc2)cc(OC)c1OC | 16.1%
13 | COc1ccc(C/C(C)=C(\c2ccc(Cl)cc2)c2ccc(OCCN3CCCC3)cc2)cc1 | 64.1%
14 | CN(C)Cc1ccc(NC(=O)c2cncc(C#Cc3cnc(N)c4ncccc34)c2)cc1C(F)(F)F | -49.1% (active)
15 | COC(=O)c1c(C)nc(C)c2c1C(=O)C=C(NCc1ccccc1)C2=O | 94.5%
16 | N#CSc1c[nH]c2ccc(/C=C/C(=O)/C=C(O)/C=C/c3ccc4[nH]cc(SC#N)c4c3)cc12 | 9.89% (active)
17 | Cc1ccc(-c2nc(SCC(=O)N3CCN(c4cc5c(cc4F)c(=O)c(C(=O)O)cn5C4CC4)CC3)nc(Cl)c2C#N)cc1 | 106%
18 | COC(=O)/C=C1/SC(=NCc2ccccc2)N(CCc2c[nH]c3ccccc23)C1=O | 81.9%
19 | C=C(C)[C@@H]1CC[C@]2(C(=O)N3CCN(C)CC3)CC[C@]3(C)[C@H](CC[C@@H]4[C@@](C)(CCC(=O)O)[C@H](C(=C)C)CC[C@]43C)[C@@H]12 | 93.3%
20 | Nc1[nH]nc2nc(-c3ccccc3)n3c4ccccc4nc3c12 | 93.9%

Row | Compound | growth
21 | CN1CCOCCN(C)Cc2ccc3ccc(cc3c2)CN(C)CCOCCN(C)Cc2ccc3ccc(cc3c2)C1 | 75.9%
22 | COc1ccc(/C=N/Nc2c3ccccc3nc3ccccc23)cc1 | 103%
23 | C=C1C(=O)O[C@H]2[C@H]1CC/C(CNC(=O)Cc1c[nH]c3ccccc13)=C\CC[C@@]1(C)O[C@@H]21 | -72.3% (active)
24 | COc1ccc2c(c1)CC[C@@H]1[C@@H]2CC[C@]2(C)c3c(cc(C#N)c4c3sc3ccccc34)C[C@@H]12 | 106%
25 | O=C(c1c[nH]c2ccccc12)c1n[nH]c(=S)n1-c1ccc([N+](=O)[O-])cc1 | 102%
26 | Cc1c2cnccc2c(C)c2c1c1cc(CO)ccc1n2C | -84.7% (active)
27 | COc1cc(-c2nccc3[nH]c(-c4cccc5[nH]ccc45)nc23)cc(OC)c1OC | 50.8%
28 | Clc1ccc(-c2nc(C(Cl)Cl)nc3cc(-c4ccccc4)nn23)cc1 | -55% (active)
29 | CC1=Nc2cnc(Nc3ccc(N4CCCCC4)cc3)nc2Nc2ccccc21 | 68%
30 | CN(C)c1ccc([C@@H](C(=O)Nc2cccc([N+](=O)[O-])c2)N(C(=O)c2cc3ccccc3[nH]2)c2cccc([N+](=O)[O-])c2)cc1 | 100%
31 | O=C(CSc1nnnn1-c1ccccc1)Nc1ccc(Oc2ccccc2)cc1 | 111%
32 | COc1cc(/C=C/C(=O)c2cccc(-n3cc(-c4ccc(Cl)cc4)[nH]c3=O)c2)ccc1O | 23.7%
33 | Oc1c(CN2CCC(N3CCOCC3)CC2)cc(Cc2cc(CN3CCC(N4CCOCC4)CC3)c(O)c3ncccc23)c2cccnc12 | 53.5%
34 | c1ccc2cc(Cn3cc(CSc4nc5ccccc5s4)nn3)ccc2c1 | 98.3%
35 | CN(C)Cc1cc(C(C)(C)C)cc(Br)c1O | 93.9%
36 | CCN(CC)CCOc1ccc(/C(=C(\C)Cc2ccc(OC)cc2)c2ccc(OC(=O)NCc3ccccc3)cc2)cc1 | 59.7%
37 | C=C1C(=O)O[C@H]2[C@H]1CC/C(COC(=O)NCc1ccc(Cn3c(=O)sn(-c4ccc(I)cc4)c3=O)cc1)=C\CC[C@@]1(C)O[C@@H]21 | 61.2%
38 | O=c1oc2ccccc2cc1-c1nn(-c2ccccc2)cc1-c1nn[nH]n1 | 99.4%
39 | O=c1oc2c(cc1-c1ccccc1)c(=O)[nH]c1ccccc12 | 102%
40 | CC1=C(Cl)C(=O)c2cc(C)ccc2C1=O | 84.9%
